# In PubChem BioAssay AID1224853 (National Center for Advancing Translational Sciences (NCATS), 2016):
# Records with an inconclusive call do not appear. A call without a number means that no potency is given here. The source made the active and inactive calls. The call rests on the fitted dose curve; in most records, active means well fitted inhibition curve with a large enough effect; inconclusive means small, poorly fitted or top-dose-only effect; inactive means no such curve, though single readings can be large or run the other way.
# Assay: Confirmation assay for measurement of the activity of small molecule inhibitors on Zika virus induced Caspase-3 activity in human astrocytoma cells
# Details: SNB-19 ZIKV-induced caspase-3/7, luminescence, 6 h; series mostly up to 46.1 µM
# Excerpt: National Center for Advancing Translational Sciences [NCATS] Johns Hopkins University School of Medicine Florida State University Assay Overview: Increase in the Caspase-3 activity indicates an activation of apoptosis cell death pathway caused by Zika virus infection in certain types of neuronal cells including human neural progenitor cells (hNPCs), astrocytes, and astrocytoma cell line (SNB-19). This cell-based caspase-3 activity assay measures the increased caspase-3 activity in the astrocytoma cell line (SNB-19) after a 6-hour Zika virus infection with a luminescence readout. A decrease in the luminescence signal in this assay by small molecule treatment indicates an inhibitory effect of that small molecule on the Zika virus induced caspase-3 activity that may correlate with its effect on reduction of Zika virus caused cell death.
# Assay Protocol Summary: The medium for SNB-19 cells is composed of RPMI 1640 (ATCC, Cat.# 30-2001), 10% fetal bovine serum (FBS) (GE healthcare Life Sciences, Cat.# SH30071.03), and 1% Pen/Strep (Gibco, Cat.# 15140-122). A Caspase-Glo 3/7 assay kit (catalog number G8092; Promega, Madison, WI) was used to detect caspase-3 activity induced by Zika virus infection in human cells. The reagent mixture was reconstituted as described in the protocol from the manufacturer. Polystyrene tissue culture treated and PDL coated white plates were obtained from Greiner Bio-One (Monroe, NC). Cells were seeded in 384- or 1536-well assay plates and cultured at 37 C with 5% CO2 for 16 to 20 hours. The typical cell seeding density in the 1536-well plate assay is 250 cells/well in 3ul medium for SNB-19 cells in tissue culture treated plates. Compounds were added to cells and incubated for one hour before addition of ZIKV solution to cells (2 FFU/cell). After incubation at 37 C with 5% CO2 for 6 hours, the reagent mixture of Caspase-Glo 3/7 assay kit was added to each well, followed by incubation at room temperature for 30 minutes. The luminescence intensity of the assay plates was measured using a ViewLux plate reader (PerkinElmer). Data were normalized by using the cell-containing wells without ZIKV as a negative control (0% induction of caspase 3/7 activity) and wells containing ZIKV infected cells (Caspase-3 activity induced) as a positive control (100% induction of caspase 3 activity). The percentage inhibitions of the increased Caspase-3 activity by small molecule inhibitors were then calculated.
row,SMILES,Potency
1,CC(C)[C@H]1C(=O)N[C@H](CO)Cc2c[nH]c3cccc(c23)N1C,inactive
2,Cc1ccc([N+](=O)[O-])[c]2c1[O][Hg]2,10.9 µM (active)
3,O=S(=O)(CC1CS1)c1ccc(Oc2ccccc2)cc1 (centres undefined),inactive
4,CC(C)N[C@@H]1CCn2c(=O)[nH]c3cccc(c32)[C@@H]1O,inactive
5,Oc1ccc([C@H]2CNCc3c2ccc(O)c3O)cc1O,inactive
6,CC(C)[N+](C)(CCC(C(N)=O)(c1ccccc1)c1ccccc1)C(C)C,inactive
7,O=C1C=CC[C@@H]2[C@H]3CCCN4CCC[C@@H](CN12)[C@@H]34,inactive
8,COP(=S)(OC)SCN1C(=O)c2ccccc2C1=O,inactive
9,CC(O)CN1CCN(CC(=O)[O-])CCN(CC(=O)[O-])CCN(CC(=O)[O-])CC1.[Gd+3] (centres undefined),inactive
10,O=c1c2ccccc2[se]n1-c1ccccc1,17.3 µM (active)
11,O=C(Nc1ccc(Br)cc1)c1cc(Br)cc(Br)c1O,6.9 µM (active)
12,O=C1CCC[C@@H]2[C@H]3CCCN4CCC[C@@H](CN12)[C@@H]34,inactive
13,S=C(SSC(=S)N1CCCCC1)N1CCCCC1,inactive
14,COC1(CS(=O)c2ccccc2)CCN(CCc2c[nH]c3ccc(F)cc23)CC1 (centres undefined),inactive
